Only some compounds are listed: those with a hit (about 0.63% of all), similar ones and a draw of the others.
TSHR antag = human thyrotropin receptor antagonism | P16473 | TSHR-expressing cells, TSH-stimulated cAMP HTRF, 2 h; hits give low values | activity change, negative = inhibition, % at 11.5 µM | hit rate 0.2% among 330,000 | AID 504810;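 active means activity change below a set negative limit, meaning inhibition stronger than a set level, cut at about -70% in these data; inconclusive means activity change between two set negative limits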
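Antagonism was scored as loss of TSH-driven cAMP in TSHR cells, stimulated with 4nM TSH (EC80) for 2 hours at 37 deg C and detected by homogeneous HTRF competition immunoassay.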
ASM inhibitor = human S-ASM enzyme inhibition | P17405 | placental ASM, HMU-PC fluorogenic substrate, 60 min | Potency, µM (top dose mostly 57.5 µM), most hits filed as inhibitors | hit rate 0.006% among 340,000 | AID 504937; active means well fitted inhibition curve with a large enough effect; inconclusive means small, poorly fitted or top-dose-only effect; inactive means no such curve, though single readings can be large or run the other way
Target sequence (P17405 47-631 limits assumed): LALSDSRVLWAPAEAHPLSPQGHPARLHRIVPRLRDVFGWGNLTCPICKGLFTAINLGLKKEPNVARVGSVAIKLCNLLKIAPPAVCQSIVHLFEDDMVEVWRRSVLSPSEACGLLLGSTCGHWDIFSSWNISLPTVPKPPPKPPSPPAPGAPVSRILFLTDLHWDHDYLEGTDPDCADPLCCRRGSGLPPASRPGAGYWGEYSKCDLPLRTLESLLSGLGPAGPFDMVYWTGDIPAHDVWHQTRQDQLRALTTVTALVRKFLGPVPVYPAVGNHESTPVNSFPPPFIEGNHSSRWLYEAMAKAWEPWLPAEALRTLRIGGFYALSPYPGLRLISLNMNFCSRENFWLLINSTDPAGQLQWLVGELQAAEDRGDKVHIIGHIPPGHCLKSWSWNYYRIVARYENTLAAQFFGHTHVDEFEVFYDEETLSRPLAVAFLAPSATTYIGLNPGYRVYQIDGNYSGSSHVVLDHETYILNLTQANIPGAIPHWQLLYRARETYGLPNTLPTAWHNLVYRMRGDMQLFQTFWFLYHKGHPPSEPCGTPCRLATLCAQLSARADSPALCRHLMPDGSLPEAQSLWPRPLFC
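Steps: dispense placental human ASM, pin compound, wait 10 min at room temperature, add HMU-PC0 substrate at 9 uM final, incubate 60 min at 37 °C, add stop solution raising pH to 10, read fluorescence.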
gsp antagonist = antagonists of gsp mutant (McCune-Albright syndrome) | gsp-mutant cells, cAMP HTRF, 30 min | Potency, µM (doses to about 76.9 µM), hits mostly inhibitors | hit rate 0.4% among 340,000 | AID 624288; calls by dose curve; cell line not stated here;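 further: intracellular cAMP measured with PDE inhibitor Ro 20-1724 present during compound exposure; nearly all actives have a fitted effect of over 65% in size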
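Cells, 2000/well, grown 16–24 h in DMEM 10% FBS with 0.5 mg/ml G418, then compounds plus […] (300 uM addition stock), 30 min at 37C. cAMP read by HTRF (cAMP-d2 and anti-cAMP antibody-K in lysis buffer) after 30 min RT.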
gsp agonist = agonists of gsp mutant (McCune-Albright syndrome). gsp mutant cells, cAMP HTRF, 30 min. hit rate 0.13% among 340,000. Potency, µM (series often up to 76.9 µM), usual class: activators. AID 624287; active means well fitted activation curve with a large enough effect; inconclusive means small, poorly fitted or top-dose-only effect, or another doubt; inactive means no such curve, though single readings can be large or run the other way; cell line not stated here;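 further: phosphodiesterase inhibitor Ro 20-1724 added with compounds to block cAMP breakdown; nearly all actives have a fitted effect of over 60% in size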
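Cells in DMEM/10% FBS with G418 were pretreated with compounds in DMSO plus […] (300 uM stock) for 30 min at 37C. cAMP was measured by HTRF (cAMP-d2 plus anti-cAMP antibody-K) after 30 min at room temperature.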
A number is an active result; n = inactive; u = inconclusive; x = not tested or not shown; [ ] = remark or other dose.

SMILES	TSHR antag	ASM inhibitor	gsp antagonist	gsp agonist
COCCNS(=O)(=O)c1ccc2c(c1)C(=NO)c1cc(S(=O)(=O)NCCOC)ccc1-2	n	n	n	n
Cc1ccccc1N1CCN(C2CCCN(C(=O)c3cc[n+]([O-])cc3)C2)CC1 (stereo unspecified)	n	n	n	n
O=C(CSc1ncnc2c1oc1ccccc12)Nc1ccccc1C(F)(F)F	n	n	n	32µM
OC1(c2ccc(OC(F)F)cc2)CSC(=Nc2cccnc2)N1Cc1ccco1 (stereo unspecified)	n	n	32µM	n
O=C(Cn1cnc2c(cnn2-c2ccc(F)cc2)c1=O)NCC1CCCO1 (stereo unspecified)	n	n	n	u
Cc1ccc(S(=O)(=O)N2CCN(C(=O)c3c(C)nn(-c4ccccc4)c3Cl)CC2)cc1	n	n	u	n
Cc1nc2ccc(NC(=O)c3ccccc3)cc2s1	n	n	n	n
CN(c1ccccc1)S(=O)(=O)c1cccc(NC(=O)c2ccc3ncsc3c2)c1	n	n	25.1µM	n[15.4 µM]
CN(C)S(=O)(=O)n1cnc([C@H]2c3c(ncn3Cc3ccccc3)C[C@H]3COC(=O)[C@@H]32)c1	n	n	50.1µM	n
C/C=C(\C)C(=O)OC1[C@H](OC(C)=O)C2(CO)C(CC1(C)C)C1=CCC3C4(C)CCC(O[C@@H]5O[C@H](C(=O)O)[C@@H](O[C@@H]6O[C@H](CO)[C@@H](O)[C@H](O)[C@H]6O)[C@H](O)[C@H]5O[C@H]5O[C@H](CO)[C@@H](O)[C@H](O)[C@H]5O)[C@](C)(CO)C4CCC3(C)[C@]1(C)C[C@H]2O (stereo partly specified)	x	n	u	x
COc1ccccc1C1CC(c2ccccc2)=NN1C(=S)Nc1ccccc1 (stereo unspecified)	n	n	n	n[15.4 µM]
Cc1ccc2cccc(Oc3ncnc4scc(-c5ccccc5)c34)c2n1	-84	n	n	n
C=CCOc1ccc(C2C(C(=O)c3cccs3)=C(O)C(=O)N2c2nnc(C)s2)cc1 (stereo unspecified)	x	n	n	31.6µM
Cn1c2ccsc2c2cnn(Cc3ccc(F)cc3)c(=O)c21	n	x	x	x
Cc1cc(OCc2cc(C(=O)N(C)C(C)c3ccccn3)no2)cc(C)c1Cl (stereo unspecified)	-98	n	u	u
COc1ccc(-c2cc3nc(-c4ccccc4)cc(N4CCC(O)CC4)n3n2)cc1	n	n	u	n[15.4 µM]
COc1ccc(OC)c(S(=O)(=O)N2CCC(C(=O)Nc3cccc(C)c3C)CC2)c1	n	n	n	u
O=c1cc(O)c2ccccc2n1Cc1ccccc1	n	n	n	n[15.4 µM]
CCOC(=O)N1CCN(C(=O)c2cc(COc3ccc(OC)cc3Cl)on2)CC1	n	n	35µM	n
CCCN1CCN(C(=O)c2ccccc2-c2nc3ccccc3s2)CC1	n	n	11µM	n[15.4 µM]
O=C(Nc1cccc(S(=O)(=O)N2CCCCC2)c1)c1ccc(Cl)nc1	n	n	50µM	n
N#C/C(=C\c1ccc[nH]1)C(=O)Nc1ccccc1F	n	n	n	u
O=C1CC(N2CCN(c3ccc(O)cc3)CC2)C(=O)N1Cc1cccs1 (stereo unspecified)	n	n	n	n
Cc1ccc(/C=C/C(=O)NCc2cccs2)c(C)c1	n	n	n	u
NC(=O)c1ccsc1NC(=O)COC(=O)Cc1cccc2ccccc12	u	u	35µM	n
SMILES	TSHR antag	ASM inhibitor	gsp antagonist	gsp agonist
Cc1nc2ccc(NC(=O)c3cccc(S(=O)(=O)N(C)c4ccccc4)c3)cc2s1	n	n	35.5µM	n
O=C1/C(=C/c2ccccc2)SC(=S)N1CC(=O)N1CCCCC1c1cccnc1 (stereo unspecified)	n	n	40µM	n
CCOc1ccc(NC(=O)CN2CCCC2c2cccs2)cc1S(=O)(=O)N1CCCC1 (stereo unspecified)	n	n	u	u
Cc1ccc(N(CC(=O)NCCc2ccc(F)cc2)S(=O)(=O)c2ccc(Cl)c([N+](=O)[O-])c2)c(C)c1	n	n	25µM	n
Cc1cc(S(=O)(=O)Nc2c(NC3CCCCC3)c3ccccc3oc2=O)ccc1F	n	n	u	n
COc1ccc(C(=O)N2CCN(C(=O)c3ccco3)CC2)cc1	n	n	n	u
COc1ccc(C(NC(=O)c2cc(OC)ccc2OC)c2ccccc2)cc1 (stereo unspecified)	n	n	n	n
COc1ccc2c(c1)CCC1C2CC[C@@]2(C)C1CC[C@@H]2NCCCCCCN1C(=O)C=CC1=O (stereo partly specified)	n	x	x	x
CC(=O)N(CCC(c1ccccc1)c1ccco1)Cc1cccs1 (stereo unspecified)	-91	n	n	n
COc1ccc(-c2csc(NC(=O)C3=NN(c4ccccc4)C(=O)CC3)n2)cc1	-78	u	u	n
CCOC(=O)C(=CNc1ccccc1C)C(=O)OCC	n	n	20µM	n
CN1/C(=C/C(=O)c2ccc(Cl)cc2)Sc2cc3c(cc21)OCO3	n	n	32µM	n
O=C(c1cccc(C(F)(F)F)c1)C1CCCN(C(=O)/C=C/c2cnc[nH]2)C1 (stereo unspecified)	n	n	n	n
O=C(c1ccncc1)c1ccc(N2CCN(C3CC(=O)N(Cc4cccs4)C3=O)CC2)cc1 (stereo unspecified)	n	n	35µM	n
CC(O)(P(=O)(O)O)P(=O)(O)O	x	14µM	n	x
O=C(c1ccc(CSc2nc3ccncc3[nH]2)cc1)N1CCCCCC1	n	n	n	u
CCOC(=O)C1(CCOc2ccccc2)CCN(Cc2cc(OC)ccc2OC)CC1	n	n	n	n
CCOC(=O)c1cccc(NC(=O)CSc2nnc(COc3ccccc3)n2CC)c1	n	n	u	n
COc1ccc(C(NC(=O)c2c(F)c(F)c(F)c(F)c2F)c2ccccc2)cc1 (stereo unspecified)	u	n	32µM	n
COc1ccccc1Oc1c(C)oc2c(CN(C)C)c(O)ccc2c1=O	n	n	n	u
CN(C)S(=O)(=O)Oc1cccc(C(=O)Nc2cccc(Cl)c2)c1	n	n	28µM	n
N#C/C(=C\c1ccc[nH]1)C(=O)Nc1ccccc1Cl	n	n	32µM	u
CCOc1ccc(-n2ccnc(SCC(=O)NCc3cccc(OC)c3)c2=O)cc1	n	n	n	10µM
CC(=O)c1c(C)[nH]c(C(=O)OCC(=O)Nc2ccc(Cl)c(S(=O)(=O)N(C)C)c2)c1C	n	n	40µM	n
Cc1ccc(-c2nc(CSCC(=O)N3CCN(c4ccccn4)CC3)c(C)o2)cc1	n	n	u	n
SMILES	TSHR antag	ASM inhibitor	gsp antagonist	gsp agonist
CCOC(=O)C(=O)N1CCN(c2nc(-c3ccc(Cl)cc3)cs2)CC1	n	n	n	n
N#Cc1c(NC(=S)NC(=O)Cc2cccs2)sc2c1CCCCC2	n	n	32µM	n
Cc1ccc(NC(=O)/C=C/c2ccc(S(=O)(=O)N3CCOCC3)cc2)cc1S(=O)(=O)N(C)C	x	n	35µM	n[15.4 µM]
CCN(CC)CCCNc1ccc2ncn3c4ccc(O)cc4c(=O)c1c23	x	n	u	11µM
CC(=O)c1ccc(N2CCN(c3ccccc3O)CC2)c([N+](=O)[O-])c1	n	n	32µM	n[15.4 µM]
O=C(CCN1C(=O)/C(=C/c2ccccc2)SC1=S)NNC(=O)c1ccncc1	n	n	40µM	n
Cc1ccc(C(=O)NCCNc2nc3cc(C)c(C)cc3cc2C)cc1	n	n	n	22µM
